# “And” between values parts separate entries of the source, which are not always exact repeats. Equal entries are not always repeated. Where two headings read alike, the source gives them in different places.
# Assays:
# [1] = tested on: AAK1; settings: n = 1
# [2] = tested on: ABL1-nonphosphorylated; settings: n = 1
# [3] = tested on: ABL1-phosphorylated; settings: n = 1
# [4] = tested on: ABL2; settings: n = 1
# [5] = tested on: ACVR1B; settings: n = 1
# [6] = tested on: ACVR1; settings: n = 1
# [7] = tested on: ACVR2A; settings: n = 1
# [8] = tested on: T1, p38-alpha
# T1 construct: gene MAPK14
# [9] = tested on: T2, p38-beta
# T2 construct: gene MAPK11
# [10] = concentration: 1 μM, replicates: in singlicate
# [11] = concentration: 1 μM,replicates: in singlicate, 1 µM
# 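Throughout, for %Inh: KINOMEscan kinase panel screen.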
# 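Throughout, for Kd: kd values determined as follow-up on hits from a single-replicate KINOMEscan panel screen.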
compound,measurement,setting,value
CCn1c(-c2cccnc2O)nc2cnccc21 [SB-736715],%Inh,[1]; [10],0%
same,%Inh,[2]; [10],43%
same,%Inh,[3]; [10],0%
same,%Inh,[4]; [10],4%
same,%Inh,[5]; [10],0%
same,%Inh,[6]; [10],0%
same,%Inh,[7]; [10],0%
COc1cc2nccc(Nc3ccc(NC(=O)c4ccc(C)cc4)c(O)c3)c2cc1OC.Cl [GW440132],%Inh,[1]; [10],12%
same,%Inh,[2]; [10],28%
same,%Inh,[3]; [10],0%
same,%Inh,[4]; [10],16%
same,%Inh,[5]; [10],13%
same,%Inh,[6]; [10],0%
same,%Inh,[7]; [10],0%
COc1ccc(CNC(=O)NC2CCN(c3ccnc(Nc4cc(OC)c(OC)c(OC)c4)n3)C2)cc1 (stereo not shown) [GSK1379748],%Inh,[1]; [10],49%
same,%Inh,[2]; [10],0%
same,%Inh,[3]; [10],0%
same,%Inh,[4]; [10],0%
same,%Inh,[5]; [10],0%
same,%Inh,[6]; [10],15%
same,%Inh,[7]; [10],0%
O=C1NC(=O)C(N2CCc3ccccc32)=C1c1ccccc1Cl [SB-373598],%Inh,[1]; [10],7%
same,%Inh,[2]; [10],12%
same,%Inh,[3]; [10],97.7%
same,%Inh,[4]; [10],15%
same,%Inh,[5]; [10],35%
same,%Inh,[6]; [10],27%
same,%Inh,[7]; [10],25%
COc1ccc(C2=C(Nc3cccc(C(=O)O)c3)C(=O)NC2=O)cc1 [SB-390765],%Inh,[1]; [10],4%
same,%Inh,[2]; [10],35%
same,%Inh,[3]; [10],0%
same,%Inh,[4]; [10],1%
same,%Inh,[5]; [10],7%
same,%Inh,[6]; [10],100%
same,%Inh,[7]; [10],0%
COc1cccc(-c2cc(-c3c[nH]nc3-c3ccccn3)ccn2)c1 [GW680338],%Inh,[1]; [10],4%
same,%Inh,[2]; [10],0%
same,%Inh,[3]; [10],3%
same,%Inh,[4]; [10],0%
same,%Inh,[5]; [10],50%
same,%Inh,[6]; [10],24%
same,%Inh,[7]; [10],9%
Cc1ccc(-c2cc(-c3c[nH]nc3-c3ccccn3)ccn2)cc1 [GW684088],%Inh,[1]; [10],22%
same,%Inh,[2]; [10],35%
same,%Inh,[3]; [10],21%
same,%Inh,[4]; [10],0%
same,%Inh,[5]; [10],65%
same,%Inh,[6]; [10],29%
same,%Inh,[7]; [10],0%
Cc1ccc(NC(=O)Nc2cccc(Cl)c2)cc1-c1ccc(C(=O)Nc2ccncc2)cc1 [GSK1398468],%Inh,[1]; [10],37%
same,%Inh,[2]; [10],0%
same,%Inh,[3]; [10],1%
same,%Inh,[4]; [10],17%
same,%Inh,[5]; [10],0%
same,%Inh,[6]; [10],0%
same,%Inh,[7]; [10],0%
CC(C)(C)c1ccc(C(=O)Nc2cn3cc(-c4cccnc4)ccc3n2)cc1,%Inh,[1]; [10],25%
same,%Inh,[2]; [10],50%
same,%Inh,[3]; [10],37%
same,%Inh,[4]; [10],20%
same,%Inh,[5]; [10],13%
same,%Inh,[6]; [10],21%
same,%Inh,[7]; [10],0%
Cc1ccc(NC(=O)Nc2cc(C(C)(C)C)nn2-c2ccccc2)cc1 [GSK1014915],Kd,[8],58 nM
same,Kd,[9],540 nM
same,%Inh,[1]; [10],0%
same,%Inh,[2]; [10],0%
same,%Inh,[3]; [10],2%
same,%Inh,[4]; [10],14%
same,%Inh,[5]; [10],0%
same,%Inh,[6]; [10],7%
same,%Inh,[7]; [10],6%
CS(=O)(=O)c1ccc(-c2nc3n(c2-c2ccncc2)CCC3)cc1 [SKF-105942],%Inh,[1]; [10],14%
same,%Inh,[2]; [10],0%
same,%Inh,[3]; [10],8%
same,%Inh,[4]; [10],9%
same,%Inh,[5]; [10],0%
same,%Inh,[6]; [10],10%
same,%Inh,[7]; [10],0%
CC(C)(C)c1ccc(C(=O)Nc2cn3cc(Cl)ccc3n2)cc1,%Inh,[1]; [10],0%
same,%Inh,[2]; [10],35%
same,%Inh,[3]; [10],0%
same,%Inh,[4]; [10],0%
same,%Inh,[5]; [10],0%
same,%Inh,[6]; [10],0%
same,%Inh,[7]; [10],0%
COC(=O)c1c(-c2ccccc2)c2cc(OC)ccc2c(=O)n1Cc1ccccc1,%Inh,[1]; [10],22%
same,%Inh,[2]; [10],66%
same,%Inh,[3]; [10],0%
same,%Inh,[4]; [10],12%
same,%Inh,[5]; [10],0%
same,%Inh,[6]; [10],0%
same,%Inh,[7]; [10],0%
Cc1cccc(-c2nc(C)cc(Nc3ccncc3)n2)n1 [GSK257997],%Inh,[1]; [10],99.8%
same,%Inh,[2]; [10],0%
same,%Inh,[3]; [10],0%
same,%Inh,[4]; [10],6%
same,%Inh,[5]; [10],78%
same,%Inh,[6]; [10],15%
same,%Inh,[7]; [10],0%
CCCc1ccc(S(=O)(=O)NC2CCN(c3ccnc(Nc4ccc(F)cc4)n3)C2)cc1 (stereo not shown) [GSK1379715],%Inh,[1]; [10],1%
same,%Inh,[2]; [10],0%
same,%Inh,[3]; [10],0%
same,%Inh,[4]; [10],6%
same,%Inh,[5]; [10],0%
same,%Inh,[6]; [10],16%
same,%Inh,[7]; [10],0%
Cc1ccc(NC(=O)Nc2cccc(C(F)(F)F)c2)cc1 [GSK955403],%Inh,[1]; 1 µM,26%
same,%Inh,[2]; 1 µM,49%
same,%Inh,[3]; 1 µM,23%
same,%Inh,[4]; 1 µM,3%
same,%Inh,[5]; 1 µM,85%
same,%Inh,[6]; 1 µM,10%
same,%Inh,[7]; 1 µM,2%
CSc1nn2c(=O)cc(N3CCOCC3)nc2n1Cc1cccc(C(F)(F)F)c1C [GSK2363608],%Inh,[1]; [11],3% and 25%
same,%Inh,[2]; [10],0%
same,%Inh,[3]; [10],0%
same,%Inh,[4]; [11],5% and 17%
same,%Inh,[5]; [10],0%
same,%Inh,[6]; [11],0% and 14%
same,%Inh,[7]; [10],0%
Cl.NC(=O)c1cccc(Nc2nccc(Nc3ccc(Oc4cccc(Cl)c4)c(Cl)c3)n2)c1 [GW659008],%Inh,[1]; [10],14%
same,%Inh,[2]; [10],0%
same,%Inh,[3]; [10],0%
same,%Inh,[4]; [10],20%
same,%Inh,[5]; [10],0%
same,%Inh,[6]; [10],29%
same,%Inh,[7]; [10],0%
Cc1cccc(-c2nc(-c3ccc(S(C)(=O)=O)cc3)sc2-c2ccnc(NCCc3ccccc3)c2)c1,Kd,[8],1900 nM
same,%Inh,[1]; [10],12%
same,%Inh,[2]; [10],90.7%
same,%Inh,[3]; [10],21%
same,%Inh,[4]; [10],0%
same,%Inh,[5]; [10],8%
same,%Inh,[6]; [10],0%
same,%Inh,[7]; [10],0%

# From publication PMC5540273 (PLoS ONE, 2017)
